In PubChem BioAssay AID1508600 (Functional Genomics Laboratory (NCATS/FGL), 2020):
The campaign covered roughly 53,000 sequences. About 3,700 (7%) were called active. This excerpt belongs to a sample that is enriched for actives. Unmarked numbers belong to inactive results.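 How the source made its calls: active means gene knockdowns whose robust z-score for IL-1 alpha signal is at least 2 or at most -2, so actives lie on both sides; inactive means the rest.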

Assay: Components of the Cytosolic LPS Sensing Pathway: Gene Identification via Genome-wide siRNA Screen;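 further: robust z of the log signal after scaling to non-targeting control siRNA wells of the plate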
Details: RAW264.7 macrophages, IL-1a HTRF, actives lie on both sides, screened at 100 nM (by protocol), cells primed 5 h with Pam3CSK4 first
In short: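 Knockdown: 100 nM siRNA, 48h, RAW264.7. Stimulation: Pam3CSK4 5 h, then LipidA via TransIT-TKO 24 h. Output: supernatant IL-1a HTRF, negative-control-normalized, log robust z-score; viability by CellTiter-Glo.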

Sequence	z-score
CCUGUUUAAACUCUGCGGATT against Vit	0.678
GCACGAGAGACAUUUCUCCTT against Kat7	-2.32 (active)
GGAUAGCUUGAUCAAUCUUTT against Cisd2	-0.13
CCAUAUGGCUUAUCUUAUUTT against Adam5	0.138
GGAAUUCCUUCACAUCUGGTT against Tc2n	0.4
GGGAAUGGCUUGAUUCUGUTT against Olfr609	0.514
GGACUGAGAACCAAAGCUGTT against D630044L22Rik	-3.15 (active)
GGCUGGAACCCUAAUUUCUTT against Tpo	1.32
GGAGCUGCUUUCAAAGCUGTT against Ccdc136	-0.831
ACUUCCUGAUUGAGAGAAATT against Olfr497	-0.319
GGAUUUUUCAGAUUCUAGATT against Hs6st2	0.375
GGUUCUGCCAUGGAGGAAUTT against Svs5	0.0746
CGGAUUCAUCAGUUUGGUATT against Cdc7	0.274
CCUUCAACUAUGGCAAAUATT against Cacul1	-0.241
GGUAGAUAACCUGAUUUAUTT against Slc7a6	2.22 (active)
UUUGCAUGUACAGAAUGCUTT against Olfr312	1.54
GCUUCACAGAAGCUUUGUGTT against Ccl4	-0.156
GCUUAUGAUUCCAAGGCAGTT against Serpina6	0.9
GGAGAUUGGCAUAGAGAAGTT against Myo5b	0.437
GGGUUCUCAAGGUUGCAUUTT against Frs3	1.15
GGGAGUUAUUUAAGAUUCUTT against Has1	0.0567
GCCAACCAUCAGUUUAUACTT against Mboat1	-0.31
GGGACAAGAAGAACAAGAGTT against Srp14	-1.33

Sequence	z-score
GCAGCAGACACUCUGUACATT against Pcbp4	-0.0747
GCGAGUACUUACUCUUCGUTT against Rpl3	-0.355
GCUUCCCUGCCGUGAUGAUTT against Git1	-1.15
GGAAGCUGCUUUUCUAAAUTT against Il7	2.92 (active)
GGUUCCUCAAGAUCAUCAUTT against P2ry13	0.051
AACACGGCUCUAGCCAAUCTT against Ypel4	-1.25
GGCAAUAUUUCAGAACCUGTT against Tfb2m	0.44
CCUAAUUUCCUAGAUCUUCTT against Rtp1	-0.439
GGCCUUAGAGAAAAUCUUUTT against Brd3	0.871
GGAGUCAAAAAAAAUGCAATT against Ribc1	1.17
GGGUUUCCAAGAAGGAAGCTT against Utp25	0.852
CCUGAAUUACAGGGACCAGTT against Znrd1	3.49 (active)
GGUCAGGUUGAGGACAUAATT against Vwa1	1.28
GCAGGUCCUGACCUAUGUGTT against Cyp27b1	-0.556
GGAGUUAGAUGCCCUCAAGTT against Trappc6a	-0.796
GGAGGCAGAUGCUGGAAUCTT against Defb3	4.19 (active)
GGAAAAUCACAAUCACUUGTT against Ccdc43	-0.669
CGAGAUUGUGCUGAUAGAGTT against Nptx2	0.533
GGCGUAUUUGUCAUUUCUUTT against Dis3l	0.013
GGGUUAGGAUACCUCGACUTT against Arnt2	-2.5 (active)
CCGGUCAAAAUUGAAAAGGTT against Bves	0.666
GGAUCAAGUGGCUGAUUUGTT against Ube2t	-0.457
GGCUGUGUCAUCACCAUCUTT against Acot7	-1.31

Sequence	z-score
GGAGCAUAGAAAAGACAAUTT against Grk2	2.69 (active)
GGACUACUCUGCCAGAUGGTT against Fam71f1	0.0252
GCUCUAACGUAUGAUGCCATT against Nde1	0.206
GCGAUCAGCAAGCUAAGCCTT against Mettl2	0.117
GGACCUGUCCAUCUUCAUCTT against Scn1b	3.87 (active)
GCGGCAUGGACUUAGUAAATT against Fbxo5	3.11 (active)
GGAAACAUGUCCUCACACATT against Top3b	1.41
GGUUGGCUUCAAAAAUAUGTT against Psmb1	-1.04
GGAGACGAAUCCUUUCAGUTT against Mis12	0.476
GGACGUGGGCUCUCUAGAUTT against S100a13	1.81
GGUACUGGAAAGAAAUGAGTT against Exph5	0.356
GGAAGAAGAUCACCAUCAUTT against Ifi204	-2.64 (active)
GGCACUUCAAGGAGUUUUUTT against Lig4	3.25 (active)
GGCUAAAAUAAGCAAUCUGTT against Optc	-1.35
GGAGAUUGAUGAGCAUGCCTT against Rab40b	-2.15 (active)
GGAGAUGAUGAUUUACAAATT against Spred1	0.723
GGUAUUGUGAAACGUACACTT against Ky	0.914
GCUUUAUUAACCCAUCAAATT against Wdr78	-0.136
GGGUUUCUGUUAAUCCACATT against H3c8	-1.38
GGGAUUGGCUACGACUUCATT against Cbs	2.06 (active)
GUUGAUGGAAACCAUGGAATT against Phf11d	-0.504
GCAGUCAUUCAAGGUUCCUTT against Hmces	-0.231
GGAGCAUCAUUUUAACACUTT against Tubd1	0.925
